# Records with an inconclusive call do not appear. A call without a number means that no potency is given here. Unmarked numbers belong to inactive results. Calls of active or inactive are those of the source. Calls come from the whole dose curve; as a rule, active = well fitted inhibition curve with a large enough effect; inconclusive = small, poorly fitted or top-dose-only effect; inactive = flat fitted curve, though single readings scatter.
# What was measured:
# [1] = qHTS profiling for inhibitors of Plasmodium falciparum proliferation (AID 504749); note: nearly all actives have a fitted effect of over 60% in size; details: P. falciparum in erythrocytes, SYBR Green DNA, 72 h
# In short: (§1)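 Quantitative HTS: compounds pinned into medium, infected erythrocytes added (0.3% parasitemia, 2.5% hematocrit), 72 h culture at 37 C under 5% CO2. Saponin/Triton lysis with SYBR Green I, overnight RT, then fluorescence read.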
# [2] = test system: 3D7; experiment: as above; details: P. falciparum in erythrocytes, SYBR Green DNA, 72 h; series mostly up to 28.7 µM
# In short: as §1
# [3] = test system: 7G8; experiment: as above; details: P. falciparum in erythrocytes, SYBR Green DNA, 72 h; series mostly up to 28.7 µM
# In short: as §1
# [4] = test system: AS120; experiment: as above; details: P. falciparum in erythrocytes, SYBR Green DNA, 72 h; series mostly up to 28.7 µM
# In short: as §1
# [5] = test system: ATS95; experiment: as above; details: P. falciparum in erythrocytes, SYBR Green DNA, 72 h; series mostly up to 28.7 µM
# In short: as §1
# [6] = test system: C2A; experiment: as above; details: P. falciparum in erythrocytes, SYBR Green DNA, 72 h; series mostly up to 28.7 µM
# In short: as §1
# [7] = test system: CP192; experiment: as above; details: P. falciparum in erythrocytes, SYBR Green DNA, 72 h; series mostly up to 28.7 µM
# In short: as §1
# [8] = test system: CP194; experiment: as above; details: P. falciparum in erythrocytes, SYBR Green DNA, 72 h; series mostly up to 28.7 µM
# In short: as §1
# [9] = test system: CP201; experiment: as above; details: P. falciparum in erythrocytes, SYBR Green DNA, 72 h; series mostly up to 28.7 µM
# In short: as §1
# [10] = test system: CP215; experiment: as above; details: P. falciparum in erythrocytes, SYBR Green DNA, 72 h; series mostly up to 28.7 µM
# In short: as §1
# [11] = test system: CP217; experiment: as above; details: P. falciparum in erythrocytes, SYBR Green DNA, 72 h; series mostly up to 28.7 µM
# In short: as §1
# [12] = test system: AA1029; experiment: as above; details: P. falciparum in erythrocytes, SYBR Green DNA, 72 h; series mostly up to 28.7 µM
# In short: as §1
# [13] = test system: ATS189; experiment: as above; details: P. falciparum in erythrocytes, SYBR Green DNA, 72 h; series mostly up to 28.7 µM
# In short: as §1
# [14] = test system: CP185; experiment: as above; details: P. falciparum in erythrocytes, SYBR Green DNA, 72 h; series mostly up to 28.7 µM
# In short: as §1
# [15] = test system: CP191; experiment: as above; details: P. falciparum in erythrocytes, SYBR Green DNA, 72 h; series mostly up to 28.7 µM
# In short: as §1
# [16] = test system: CP203; experiment: as above; details: P. falciparum in erythrocytes, SYBR Green DNA, 72 h; series mostly up to 28.7 µM
# In short: as §1
# [17] = test system: CP211; experiment: as above; details: P. falciparum in erythrocytes, SYBR Green DNA, 72 h; series mostly up to 28.7 µM
# In short: as §1
# [18] = at 28.7 µM (top of the series), parasite line A
# [19] = at 28.7 µM (top of the series), parasite line B
# [20] = at 12.8 µM (top of the series), parasite line A
# [21] = at 12.8 µM (top of the series), parasite line B
# Potency is the fitted concentration of half-maximal effect.
smiles,measurement,setting,value
CN1CCN(CCC(=O)N2c3ccccc3Sc3ccc(C(F)(F)F)cc32)CC1,"activity, negative = inhibition",[1]; [18],8.92%
same,"activity, negative = inhibition",[1]; [19],-2.7%
same,Potency,[2],inactive
same,Potency,[3],10 µM (active)
same,Potency,[4],inactive
same,Potency,[5],inactive
same,Potency,[6],inactive
same,Potency,[7],inactive
same,Potency,[8],inactive
same,Potency,[9],inactive
same,Potency,[10],inactive
same,Potency,[11],inactive
COc1cc(C)nc(-n2nc(C)cc2OC)n1,"activity, negative = inhibition",[1]; [20],3.73%
same,"activity, negative = inhibition",[1]; [21],-3.99%
same,Potency,[2],inactive
same,Potency,[3],inactive
same,Potency,[12],inactive
same,Potency,[4],inactive
same,Potency,[13],inactive
same,Potency,[5],inactive
same,Potency,[6],inactive
same,Potency,[14],inactive
same,Potency,[15],inactive
same,Potency,[8],inactive
same,Potency,[9],inactive
same,Potency,[16],inactive
same,Potency,[17],inactive
same,Potency,[10],inactive
same,Potency,[11],inactive
Nc1nc(-c2ccccc2)c(Br)c(=O)[nH]1,"activity, negative = inhibition",[1]; [18],-7.1%
same,"activity, negative = inhibition",[1]; [19],1.53%
same,Potency,[2],inactive
same,Potency,[3],inactive
same,Potency,[12],inactive
same,Potency,[4],inactive
same,Potency,[13],inactive
same,Potency,[5],inactive
same,Potency,[6],inactive
same,Potency,[14],inactive
same,Potency,[15],inactive
same,Potency,[7],inactive
same,Potency,[8],inactive
same,Potency,[9],inactive
same,Potency,[16],inactive
same,Potency,[17],inactive
same,Potency,[10],inactive
same,Potency,[11],inactive
Cc1cc(NS(=O)(=O)c2ccc(N)cc2)nc(C)n1,"activity, negative = inhibition",[1]; [18],9.36%
same,"activity, negative = inhibition",[1]; [19],5.66%
same,Potency,[2],inactive
same,Potency,[3],inactive
same,Potency,[12],inactive
same,Potency,[4],inactive
same,Potency,[13],inactive
same,Potency,[5],inactive
same,Potency,[6],inactive
same,Potency,[14],inactive
same,Potency,[15],inactive
same,Potency,[7],inactive
same,Potency,[8],inactive
same,Potency,[9],inactive
same,Potency,[16],inactive
same,Potency,[10],inactive
same,Potency,[11],inactive
CC(C)NCC(O)c1ccc2ccccc2c1 (stereo not given),Potency,[1]; parasite line A,11.2 µM (active)
same,Potency,[1]; parasite line B,4.47 µM (active)
same,Potency,[2],11.2 µM (active)
same,Potency,[3],1.41 µM (active)
same,Potency,[12],5.01 µM (active)
same,Potency,[4],7.94 µM (active)
same,Potency,[13],8.91 µM (active)
same,Potency,[5],8.91 µM (active)
same,Potency,[14],8.91 µM (active)
same,Potency,[15],11.2 µM (active)
same,Potency,[8],10.7 µM (active)
same,Potency,[9],inactive
same,Potency,[16],12 µM (active)
same,Potency,[10],10.7 µM (active)
same,Potency,[11],8.91 µM (active)
CN(Cc1ccc(C(C)(C)C)cc1)Cc1cccc2ccccc12,"activity, negative = inhibition",[1]; [18],-10%
same,"activity, negative = inhibition",[1]; [19],-26.9%
same,Potency,[2],inactive
same,Potency,[3],11.2 µM (active)
same,Potency,[12],inactive
same,Potency,[4],inactive
same,Potency,[13],inactive
same,Potency,[6],inactive
same,Potency,[14],inactive
same,Potency,[7],inactive
same,Potency,[8],inactive
same,Potency,[9],inactive
same,Potency,[16],inactive
same,Potency,[17],inactive
same,Potency,[10],inactive
same,Potency,[11],inactive
NS(=O)(=O)c1cc(C(=O)O)cc(N2CCCC2)c1Oc1ccccc1,"activity, negative = inhibition",[1]; [20],5.58%
same,"activity, negative = inhibition",[1]; [21],15.6%
same,Potency,[2],inactive
same,Potency,[3],inactive
same,Potency,[12],inactive
same,Potency,[4],inactive
same,Potency,[13],inactive
same,Potency,[5],inactive
same,Potency,[6],inactive
same,Potency,[14],inactive
same,Potency,[15],inactive
same,Potency,[7],inactive
same,Potency,[8],inactive
same,Potency,[9],inactive
same,Potency,[17],inactive
same,Potency,[10],inactive
same,Potency,[11],inactive
Cc1ncc(CO)c(C=O)c1O,"activity, negative = inhibition",[1]; [18],0.609%
same,"activity, negative = inhibition",[1]; [19],9.9%
same,Potency,[2],inactive
same,Potency,[3],inactive
same,Potency,[12],inactive
same,Potency,[4],inactive
same,Potency,[13],inactive
same,Potency,[5],inactive
same,Potency,[6],inactive
same,Potency,[14],inactive
same,Potency,[15],inactive
same,Potency,[11],inactive
N/C(=N\N=C\c1ccc(Cl)cc1)N/N=C/c1ccc(Cl)cc1,Potency,[1]; parasite line A,3.16 µM (active)
same,Potency,[1]; parasite line B,5.01 µM (active)
same,Potency,[2],3.98 µM (active)
same,Potency,[3],2.82 µM (active)
same,Potency,[4],5.01 µM (active)
same,Potency,[5],8.91 µM (active)
same,Potency,[6],8.91 µM (active)
same,Potency,[15],3.16 µM (active)
same,Potency,[7],inactive
same,Potency,[8],inactive
same,Potency,[9],inactive
same,Potency,[16],inactive
same,Potency,[17],inactive
same,Potency,[10],inactive
same,Potency,[11],8.91 µM (active)
NC(N)=NN=C(/C=C/c1ccc([N+](=O)[O-])o1)/C=C/c1ccc([N+](=O)[O-])o1,Potency,[1]; parasite line A,7.08 µM (active)
same,Potency,[1]; parasite line B,10 µM (active)
same,Potency,[2],2.24 µM (active)
same,Potency,[3],2.24 µM (active)
same,Potency,[12],10 µM (active)
same,Potency,[4],11.2 µM (active)
same,Potency,[5],10 µM (active)
same,Potency,[6],12.6 µM (active)
same,Potency,[15],10 µM (active)
CC(C)(C)NC[C@H](O)COc1cccc2c1CCCC2=O,"activity, negative = inhibition",[1]; [20],5.04%
same,"activity, negative = inhibition",[1]; [21],7.33%
same,Potency,[2],inactive
same,Potency,[3],inactive
same,Potency,[12],inactive
same,Potency,[4],inactive
same,Potency,[13],inactive
same,Potency,[5],inactive
same,Potency,[6],inactive
same,Potency,[14],inactive
same,Potency,[15],inactive
same,Potency,[7],inactive
same,Potency,[8],inactive
same,Potency,[9],inactive
same,Potency,[16],inactive
same,Potency,[17],inactive
same,Potency,[11],inactive

# From PubChem BioAssay (NCATS)
